Experimental data from PMC4336329 (PLoS ONE, 2015).
Among all 310,000 compounds or so, about 14,000 (4.5%) showed an effect of 50% or more. Effects have a minus sign here. The sample holds strong results, similar compounds and a random draw of the others, so the mix is not that of the screen.
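Further: peak tail current of the secondary pulse compared with the same well before compound.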

The molecules below were run against human ether-à-go-go-related gene (hERG) potassium channel (human, UniProt Q12809) (assay: primary screen, population patch clamp on CHO cells stably expressing hERG; higher = less effect of the substance).
human ether-à-go-go-related gene (hERG) potassium channel, sequence (Q12809 whole entry, looked up): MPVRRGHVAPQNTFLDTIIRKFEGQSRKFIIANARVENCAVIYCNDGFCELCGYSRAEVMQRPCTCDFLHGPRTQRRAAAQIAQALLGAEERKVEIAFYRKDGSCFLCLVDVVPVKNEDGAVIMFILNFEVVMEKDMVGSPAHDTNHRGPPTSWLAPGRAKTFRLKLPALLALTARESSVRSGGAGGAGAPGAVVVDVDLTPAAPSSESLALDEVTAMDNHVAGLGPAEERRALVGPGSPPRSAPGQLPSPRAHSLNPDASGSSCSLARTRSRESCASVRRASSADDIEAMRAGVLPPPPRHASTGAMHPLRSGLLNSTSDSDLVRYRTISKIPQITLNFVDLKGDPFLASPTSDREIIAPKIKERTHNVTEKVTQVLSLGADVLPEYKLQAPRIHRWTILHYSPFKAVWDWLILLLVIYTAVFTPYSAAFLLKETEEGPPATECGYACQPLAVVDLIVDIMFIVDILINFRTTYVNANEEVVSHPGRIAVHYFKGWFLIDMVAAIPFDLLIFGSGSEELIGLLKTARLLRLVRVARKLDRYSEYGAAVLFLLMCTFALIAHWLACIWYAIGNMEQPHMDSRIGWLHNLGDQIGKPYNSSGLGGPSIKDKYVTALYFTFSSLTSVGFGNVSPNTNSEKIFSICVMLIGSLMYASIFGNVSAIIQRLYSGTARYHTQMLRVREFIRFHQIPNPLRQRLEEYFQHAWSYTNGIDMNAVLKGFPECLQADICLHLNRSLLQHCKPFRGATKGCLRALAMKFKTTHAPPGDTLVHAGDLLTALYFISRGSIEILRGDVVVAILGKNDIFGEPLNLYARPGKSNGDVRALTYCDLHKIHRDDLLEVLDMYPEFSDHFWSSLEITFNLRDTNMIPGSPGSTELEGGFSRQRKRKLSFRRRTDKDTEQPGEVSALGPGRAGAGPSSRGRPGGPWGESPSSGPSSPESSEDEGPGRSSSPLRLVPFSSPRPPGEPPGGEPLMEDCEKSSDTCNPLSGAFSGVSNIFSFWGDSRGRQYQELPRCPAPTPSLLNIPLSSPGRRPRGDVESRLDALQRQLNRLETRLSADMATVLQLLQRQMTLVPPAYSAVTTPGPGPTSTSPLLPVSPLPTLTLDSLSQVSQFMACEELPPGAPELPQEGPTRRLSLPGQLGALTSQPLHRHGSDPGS
For `COc1ccccc1-c1nnc2sc(COc3ccc(Cl)cc3)nn12`, the “hERG current change (%, negative = inhibition) at 10uM” value was -37.8%. With `O=S(=O)(c1cccc(Br)c1)N1CCN(C(=S)NCC2CCCO2)CC1` (stereo not drawn) the “hERG current change (%, negative = inhibition) at 10uM” value was 11.6%. In the case of `CC1CCc2nc3ccc(S(=O)(=O)N4CCC(C(=O)NCc5ccccc5Cl)CC4)cc3c(C(=O)O)c2C1` (stereo not drawn), the “hERG current change (%, negative = inhibition) at 10uM” value is reported as 7.04%. In the case of `CC1CCc2ccc(F)cc2N1S(=O)(=O)c1cccs1` (stereo not drawn), the “hERG current change (%, negative = inhibition) at 10uM” value is reported as 2.36%. `COCCCn1c(SCC(=O)NC2CCCCC2)nnc1-c1ccncc1` was tested, and the “hERG current change (%, negative = inhibition) at 10uM” value was 19.8%. In the case of `C/C=C(\C)CN1CCC(Oc2cc(C(=O)NC3CC3)ccc2OC)CC1`, the “hERG current change (%, negative = inhibition) at 10uM” value is reported as -64.5%. `c1ccc(Cn2c(CNc3nc4ccccc4n3CCN3CCOCC3)nc3ccccc32)cc1` was tested, and the “hERG current change (%, negative = inhibition) at 10uM” value was -84.3%. `CC(C)NC(=S)N1CCN(C/C=C/c2ccccc2)CC1` was tested, and the “hERG current change (%, negative = inhibition) at 10uM” value was -15.5%. `O=C(c1cc(COc2cccc(C(F)(F)F)c2)on1)N1CCSCC1` was tested, and the “hERG current change (%, negative = inhibition) at 10uM” value was -17%. `O=C(c1ccco1)N1CCN(Cc2nc(Cc3ccccc3)no2)CC1` was tested, and the “hERG current change (%, negative = inhibition) at 10uM” value was -8.87%. With `Nn1c(SCc2ccc([N+](=O)[O-])cc2)nc2ccccc2c1=O` the “hERG current change (%, negative = inhibition) at 10uM” value was 17.8%. In the case of `COc1cccc(-c2ccc(NC(=O)C3CCCN(Cc4ccco4)C3)cc2)c1` (stereo not drawn), the “hERG current change (%, negative = inhibition) at 10uM” value is reported as 6.02%. For `O=C1CC(N(O)c2ccccc2)C(=O)N1c1cc(Cl)cc(Cl)c1` (stereo not drawn), the “hERG current change (%, negative = inhibition) at 10uM” value was 16.2%. With `CCC(C)N1C(=O)CCC1C(=O)N1CCN(c2ccc(F)cc2)CC1` (stereo not drawn) the “hERG current change (%, negative = inhibition) at 10uM” value was -28.3%. With `O=C(Nc1ccccc1)c1ccc(NCCN2C(=O)CCC2=O)c([N+](=O)[O-])c1` the “hERG current change (%, negative = inhibition) at 10uM” value was 10.9%. In the case of `COC(=O)N/N=C/c1ccc(-c2ccc(C)c(Cl)c2)o1`, the “hERG current change (%, negative = inhibition) at 10uM” value is reported as -6.4%. In the case of `COc1ccc(N(CC(=O)Nc2ccc(F)c(F)c2)S(=O)(=O)c2c(C)n[nH]c2C)cc1`, the “hERG current change (%, negative = inhibition) at 10uM” value is reported as 18.5%. In the case of `Cc1ccccc1NC(=O)CN1C(=O)S/C(=C\c2ccc(-c3cccc(C(=O)O)c3C)o2)C1=O`, the “hERG current change (%, negative = inhibition) at 10uM” value is reported as 23.7%. `C=CCc1cccc2cc(C(=O)OCC)c(=O)oc12` was tested, and the “hERG current change (%, negative = inhibition) at 10uM” value was -42.3%. For `C=CCOC(=O)C1=C(C)NC(C)=C(C(=O)OCC=C)C1c1ccc(C)o1`, the “hERG current change (%, negative = inhibition) at 10uM” value was -27.4%. `CCOC(=O)c1c(CNCCN(CC)CC)n(C)c2cc(Br)c(OC)cc12.Cl` was tested, and the “hERG current change (%, negative = inhibition) at 10uM” value was -68.5%. `CCOC(=O)C1CCN(Cc2ccc(OCc3ccccc3)cc2)CC1.O=C(O)C(=O)O` was tested, and the “hERG current change (%, negative = inhibition) at 10uM” value was -62%. `Br.COc1cccc(CNCC2CCCO2)c1` (stereo not drawn) was tested, and the “hERG current change (%, negative = inhibition) at 10uM” value was 13.9%. `CSc1nc2ccccc2cc1/C=C(\C#N)c1cccc(Cl)c1` was tested, and the “hERG current change (%, negative = inhibition) at 10uM” value was 8.2%. `Cn1c(N)c(C(=O)COc2ccc(Cl)cc2Cl)c(=O)n(C)c1=O` was tested, and the “hERG current change (%, negative = inhibition) at 10uM” value was 2.07%. For `Cc1ccc(O)c(Nc2ncnc3ccccc23)c1.Cl`, the “hERG current change (%, negative = inhibition) at 10uM” value was 11.8%. For `CC(NC(=O)c1ccc([N+](=O)[O-])cc1[N+](=O)[O-])c1ccc(-c2ccccc2)cc1` (stereo not drawn), the “hERG current change (%, negative = inhibition) at 10uM” value was -1.64%. With `c1ccc(CNc2nc(-c3cccnc3)nc3ccccc23)cc1` the “hERG current change (%, negative = inhibition) at 10uM” value was -23.4%. For `CCOC(=O)c1cnc2ccc(C)cc2c1NCCO`, the “hERG current change (%, negative = inhibition) at 10uM” value was -66.4%. In the case of `O=C(c1ccccc1)c1cccn1CC(=O)N1CCCCCC1`, the “hERG current change (%, negative = inhibition) at 10uM” value is reported as 5.2%. `COc1ccc(-n2c(-c3ccco3)nc3c(cnn3-c3ccc(C)cc3)c2=O)cc1` was tested, and the “hERG current change (%, negative = inhibition) at 10uM” value was 1.88%. In the case of `COc1cccc(C(=O)Nc2cccc(-c3nnc(-c4ccco4)o3)c2)c1`, the “hERG current change (%, negative = inhibition) at 10uM” value is reported as -51.4%. For `Cn1c(O)c(N=NC(=O)CNC(=O)c2cccnc2)c2ccccc21`, the “hERG current change (%, negative = inhibition) at 10uM” value was 15.1%. For `O=C(C(Cc1ccccc1)n1cccc1)N1CCCCCC1` (stereo not drawn), the “hERG current change (%, negative = inhibition) at 10uM” value was 12.1%. With `Cc1cccc(NS(=O)(=O)c2cccc(C(=O)N3CCCC3)c2)c1` the “hERG current change (%, negative = inhibition) at 10uM” value was 4.7%. In the case of `CCOC(=O)C1=NN(c2ccccc2)C2=NC(C)=C(C(=O)OC)C(c3cccs3)N12` (stereo not drawn), the “hERG current change (%, negative = inhibition) at 10uM” value is reported as -5.66%. `Cc1ccc2c(c1)nnn2C1CCN(CC(=O)NNC(=O)c2ccco2)CC1` was tested, and the “hERG current change (%, negative = inhibition) at 10uM” value was 37.1%. With `CN1C=CC=C/C1=C1\SC(=S)N(C2CCCCC2)C1=O` the “hERG current change (%, negative = inhibition) at 10uM” value was -52.3%. For `Cc1cc(C(=O)OCC(=O)NC2CCS(=O)(=O)C2)c(C)n1-c1ccccc1` (stereo not drawn), the “hERG current change (%, negative = inhibition) at 10uM” value was -6.8%. In the case of `COc1ccc(NC(=O)CSc2nc3ccccc3c(=O)n2Cc2cccs2)c(OC)c1`, the “hERG current change (%, negative = inhibition) at 10uM” value is reported as -6.23%. With `O=C(Cc1ccccc1)N1CCN=C1SCc1cccc([N+](=O)[O-])c1` the “hERG current change (%, negative = inhibition) at 10uM” value was -22.6%. With `CCc1nn2c(=O)cc(CSCC(=O)Nc3ccccc3F)nc2s1` the “hERG current change (%, negative = inhibition) at 10uM” value was 11.3%. In the case of `CN1C=CC=C/C1=C1\SC(=S)N(N)C1=O`, the “hERG current change (%, negative = inhibition) at 10uM” value is reported as 26.4%. `CCOc1cc(C(c2c(C)[nH][nH]c2=O)c2c(C)[nH][nH]c2=O)ccc1OC(=O)c1cccc([N+](=O)[O-])c1` was tested, and the “hERG current change (%, negative = inhibition) at 10uM” value was -4.87%. With `COc1ccc(C(C(=O)NC2CCCC2)N(C(=O)c2snc(C(N)=O)c2N)C2CCCC2)cc1OC` (stereo not drawn) the “hERG current change (%, negative = inhibition) at 10uM” value was 5.77%. In the case of `Cc1ccc(C(C)(C)C)c(OCCN2CCCC2)c1`, the “hERG current change (%, negative = inhibition) at 10uM” value is reported as -19.5%. With `O=C(NCc1ccc2c(c1)OCO2)c1ccc(CN2CCOCC2)cc1` the “hERG current change (%, negative = inhibition) at 10uM” value was 15.3%. For `C=C(C)C(=O)Nc1cccc(C2=NOC3(C2)C[C@@H](C(N)=O)N(C(=O)C(=C)C)C3)c1` (stereo partly drawn), the “hERG current change (%, negative = inhibition) at 10uM” value was 7.14%. In the case of `Cl.c1ccc(COC(CN2CCCCCC2)CN2CCCCCC2)cc1`, the “hERG current change (%, negative = inhibition) at 10uM” value is reported as -63.6%. For `O=C(O)C(=O)O.OC(CNC1CCCc2ccccc21)COc1ccc2ccccc2c1` (stereo not drawn), the “hERG current change (%, negative = inhibition) at 10uM” value was -72.3%. For `CN1CCN(c2nc3c(c(=O)n(C)c(=O)n3C)n2Cc2cccc(Br)c2)CC1`, the “hERG current change (%, negative = inhibition) at 10uM” value was -55.1%. For `O=C(Cn1ncc2c3ccccc3n(Cc3ccccc3F)c2c1=O)NCCN1CCOCC1`, the “hERG current change (%, negative = inhibition) at 10uM” value was -55.2%. In the case of `NC(N)=Nc1nc(-c2ccccc2)c2ccccc2n1`, the “hERG current change (%, negative = inhibition) at 10uM” value is reported as -40.1%. In the case of `CC(C)CCC(CCN1CCOCC1)c1ccc2c(c1)OCO2.Cl` (stereo not drawn), the “hERG current change (%, negative = inhibition) at 10uM” value is reported as -72.9%. In the case of `COc1cccc(OCc2nnc(SC)n2C)c1`, the “hERG current change (%, negative = inhibition) at 10uM” value is reported as -7.06%. With `O=C(CN1CCN(C(=O)c2ccco2)CC1)Nc1cc(Cl)ccc1Cl` the “hERG current change (%, negative = inhibition) at 10uM” value was -60.1%. `NC(=O)CC(NC(=O)c1ccccc1)c1ccc(N2CCC(Cc3ccccc3)CC2)c([N+](=O)[O-])c1` (stereo not drawn) was tested, and the “hERG current change (%, negative = inhibition) at 10uM” value was 4.44%. For `Cl.O=C(NC(=S)NC1CCN(Cc2ccccc2)CC1)c1ccc(F)cc1`, the “hERG current change (%, negative = inhibition) at 10uM” value was -72.3%. With `COc1cc(N(C)C)c([N+](=O)[O-])cc1C(=O)N1CCN(Cc2ccccc2)CC1` the “hERG current change (%, negative = inhibition) at 10uM” value was 9.99%. With `Nc1ccccc1-c1nnc2n1CCCCC2` the “hERG current change (%, negative = inhibition) at 10uM” value was 25.8%. For `CCN(C(=S)Nc1ccc(C(C)=O)cc1)C1CCCCC1`, the “hERG current change (%, negative = inhibition) at 10uM” value was 3.5%. With `COc1ccc(NC(=O)C2CCCN2S(=O)(=O)c2cccc3cccnc23)c(OC)c1` (stereo not drawn) the “hERG current change (%, negative = inhibition) at 10uM” value was -6.73%. `O=C(Nc1ccc([N+](=O)[O-])cc1)Nc1nc(-c2ccc(Cl)s2)cs1` was tested, and the “hERG current change (%, negative = inhibition) at 10uM” value was 25.7%. For `CCCCCCN1C=C/C(=C\C=C(C#N)C#N)c2ccccc21`, the “hERG current change (%, negative = inhibition) at 10uM” value was -37.4%. With `O=C(COC(=O)c1cccc(F)c1)NC(=O)NC1CCCC1` the “hERG current change (%, negative = inhibition) at 10uM” value was 5.55%. With `CCN1CCCC1CNCc1ccc(Cl)cc1Cl.Cl` (stereo not drawn) the “hERG current change (%, negative = inhibition) at 10uM” value was -64.6%.
